Pf apPOL inh: Pf-apPOL DNA polymerase inhibition; Recombinant Pf-apPOL, molecular beacon fluorescence, 1.5 h; 210,000 tested, 0.25% active; inhibition, % at 10 µM
mHTT CaM bind: inhibitors of human mutant huntingtin-calmodulin interaction | 190,000 tested, 3.6% active | AID 1671202 | AlphaScreen His-mHTT/GST-CaM binding, luminescence | inhibition, % at 15 µM | P42858
Each line names hits and unclear results; the compound was inactive in the other large screens; ! = repeats disagree. In the library only some 3.6% were active in any assay of this set; here they are far more common. Cut-off read from the data, not from the text of the source: active = inhibition above about 50%; inactive = the rest.

COc1ccc(Cl)cc1C(=O)Oc1cc(C)[nH]c(=O)c1[N+](=O)[O-]	none
O=S(=O)(Nc1ccc(F)cc1F)c1ccc2[nH]c3c(c2c1)CCCC3	mHTT CaM bind 91
CC(C)c1cc(=O)n(CC(=O)NCc2ccccc2OC(F)(F)F)cn1	none
O=C(CSc1cn(Cc2ccccc2Cl)c2ccccc12)Nc1ccc2c(c1)OCO2	none
COc1ccc(C2=COC3(CCCN(C(=O)c4ccccc4)C3)C2)cc1 (stereo unspecified)	mHTT CaM bind 65
N=c1c2c(-c3ccccc3)c(-c3ccccc3)n(Cc3ccco3)c2ncn1Cc1ccco1	mHTT CaM bind 99
CC(C)(C)C1=CC(=Cc2cc(C(C)(C)C)c(O)c(C(C)(C)C)c2)C=C(C(C)(C)C)C1=O	none (no result: Pf apPOL inh)
Cc1cc2c(N3CCC(C(=O)NC4CCCCCC4)CC3)nccc2s1	none
CCCCC[C@H](C)N1C[C@H](COCc2ccccc2)Oc2cc(N3CCC[C@H]3CO)ccc2S1(=O)=O	none
COc1ccc(Cl)cc1C(=O)NCC(O)C1CCCCC1 (stereo unspecified)	none
O=C1/C(=C/c2cccnc2)CS/C1=C\c1cccnc1	none
O=C(O)CC(NCc1ccc(Cl)c([N+](=O)[O-])c1)c1cccs1 (stereo unspecified)	none
CC(C)(C)c1ccc(/C=C2\C(=O)Nc3ccc(Cl)cc32)cc1	mHTT CaM bind 60
COc1ccccc1-n1nc(C(=O)NC2CCCCC2)c2ccccc2c1=O	none
CSc1nnc2c(n1)OC(c1cccs1)Nc1ccccc1-2 (stereo unspecified)	none
O=C(NCCN1CCCCC1)C1Cc2cc(C(F)(F)F)ccc2N2CCOCC12 (stereo unspecified)	none
Cc1ccc(C)c(NC(=O)c2ccccc2[N+](=O)[O-])c1	none
CC1=NOC(=O)/C1=C\c1ccc(OCc2ccc(Br)cc2)cc1	none
O=[N+]([O-])c1cccc(C2=Nn3c(Cc4ccc(Cl)cc4)nnc3SC2)c1	none
C[N+]1(CC(O)COc2ccc(C34CC5CC(CC(C5)C3)C4)cc2)CCCCCC1 (stereo unspecified)	mHTT CaM bind 91
O=[N+]([O-])c1cnn(CCl)c1	none (no result: Pf apPOL inh)
Cc1noc(-c2ccccc2Cl)c1C(=O)NCCc1ccc(F)cc1	mHTT CaM bind 55
CCN(Cc1ccccc1)C(=O)c1sc2cc(F)ccc2c1Cl	none
Cc1cccc(-c2noc(C3CCCN3C(=O)COc3ccc(Cl)cc3C)n2)c1 (stereo unspecified)	mHTT CaM bind 76.4
CCC(=O)N1CCc2sc(S(=O)(=O)Nc3ccc(Cl)cc3)cc2C1	none
Cn1c(=O)n(C)c2cc(/C=C(\C#N)c3nc4ncc(Br)cc4[nH]3)ccc21	none
CC(=O)c1cccc(NC(=O)c2cccc(Br)c2)c1	none
O=Cc1cc(OCc2ccccc2)ccc1O	mHTT CaM bind 76
Brc1ccc(-c2csc(Nc3ccc4c(c3)OCO4)n2)cc1	mHTT CaM bind 61
O=C(Nc1ccccc1)c1ccc2c(c1)nc1n2CCN(C2CCCCC2)C1=O	none
Cc1sc(C(=O)N2CCCC2)c2ncnc(NCc3cc(F)cc(F)c3)c12	none
NC(=O)c1c(NC(=O)c2ccco2)sc2c1CCC2	none
CC(C)(C)C(=O)Nc1ccc(C(=O)Nc2cccc(-c3nc4ccccc4[nH]3)c2)cc1	none
CC(=O)Nc1ccc(Nc2nc(-c3c(C)nc4ccccn34)cs2)cc1	none
Cc1cccc(-c2noc(C3CCCN3C(=O)COc3ccccc3)n2)c1 (stereo unspecified)	none
Oc1ccc2ccccc2c1C1Nc2cccc3cccc(c23)N1	mHTT CaM bind 89 (no result: Pf apPOL inh)
CCCCC[C@H](C)N1C[C@H](COCc2ccccc2)Oc2cc(N3CC[C@H](O)C3)ccc2S1(=O)=O	mHTT CaM bind 96
CC1(C)CCC(C)(C)c2cc3c(cc21)C(C)(C)CCC3(C)C	none (no result: mHTT CaM bind)
Cc1ccc(NC(=O)Cn2ccc3c(=O)[nH]ccc32)cc1C	none
O=C1c2ccccc2C(=O)c2c(O)c(O)cc(O)c21	mHTT CaM bind 75.0
CCOc1ccccc1NC(=O)C1c2cc(OC)c(OC)cc2C(=O)N2CCc3ccccc3C12 (stereo unspecified)	mHTT CaM bind 54
Cc1cccnc1NC(=O)c1c(O)c2cccc3c2n(c1=O)CC3	mHTT CaM bind 80.0
CN(C)CCOC(=O)c1ccc2c(c1)C(=O)c1ccccc1-2	none
O=C(NC1CC1)c1ccc(OCC2CCCN(C(=O)C3(c4ccccc4)CC3)C2)cc1 (stereo unspecified)	none
O=C(NCc1ccccc1)N1CCC(n2c(-c3ccoc3)nc3cccnc32)C1 (stereo unspecified)	none
CC(C)CN1CCn2cc(C(=O)N3CCN(c4ccc(Cl)cc4)CC3)nc2C1	mHTT CaM bind 92
Cc1ccc(CN2CCC(OCc3nc(-c4ccncc4)no3)CC2)o1	none
CNc1nc(C)c([N+](=O)[O-])c(Nc2ccc(OC)cc2)n1	none
COc1ccccc1C1C=C(c2ccc(Br)cc2)Nc2ncnn21 (stereo unspecified)	none
Nc1c(C(=O)Nc2ccccc2)sc2cc([N+](=O)[O-])cc([N+](=O)[O-])c12	none
COc1ccc(OC)c(C2=NOC(C(=O)N(C)c3ccccc3)C2)c1 (stereo unspecified)	none
COc1ccc(C(Nc2cc(C)ccn2)c2ccc3cccnc3c2O)cc1O (stereo unspecified)	mHTT CaM bind 100
COCCN=C1Nc2ccccc2NC12CCCN(S(=O)(=O)c1cccs1)C2 (stereo unspecified)	none
O=[N+]([O-])c1ccc(S(=O)(=O)N2CCN(c3ccccn3)CC2)cc1	none
COc1cccc(-c2nc(C3CCN(S(=O)(=O)c4cccc(OC)c4)CC3)no2)c1	none
O=C(CCN1C(=O)C2C3C=CC(C3)C2C1=O)Nc1ccc(Cl)cc1 (stereo unspecified)	none
Cc1cccc(CNc2c3c(nc4ncnn24)CCCC3)c1	none
CCn1ccc(C(=O)N2CCCC3(C2)Nc2ccccc2NC3=NCc2ccccc2)n1 (stereo unspecified)	none
COc1ccc(NC(=O)c2cc(-c3ccccc3)n(C3CCS(=O)(=O)C3)n2)cc1OC (stereo unspecified)	none
O=C1NC(=Nc2ccccc2Cl)S/C1=C/c1cccc(C(=O)O)c1	none
Cc1cc2c3c(c1)C(C)CC(C)(C)N3C(=O)C2=O (stereo unspecified)	none
COc1ccc(N=Cc2cc3c(cc2O)OC(N)=C(C#N)C3c2cccc(F)c2)cc1 (stereo unspecified)	mHTT CaM bind 81.0
O=C(NC1CC2CC1N(C(=O)c1ccc3ncccc3c1)C2)c1cccs1 (stereo unspecified)	none
Cc1ccccc1C(=O)Nc1nc(C(C)(C)C)cs1	none
Cc1nc(-c2ccncc2)nc2c1CCC(=O)N2Cc1ccco1	none
CCCCN(CC)S(=O)(=O)c1ccc(C(=O)Nc2nnc(C3CC3)o2)cc1	none
COc1ccc(C2C(C#N)=C(N)Oc3cccc(O)c32)cc1 (stereo unspecified)	none
CC(C)c1cc(C2CCCN2C(=O)c2ccnn2C)on1 (stereo unspecified)	none
Cc1nn(Cc2ccccc2)c2c1C(c1cccc([N+](=O)[O-])c1)C(C#N)=C(N)O2 (stereo unspecified)	none
COc1ccccc1Nc1nc(-c2c(C)nc3cc(C)ccn23)cs1	mHTT CaM bind 76
CCC(Sc1nc2n[nH]c(C)c2c(=N)n1-c1ccc(Cl)c(C)c1)C(=O)NCCOC (stereo unspecified)	mHTT CaM bind 52
Cc1ccc(-n2nc3c(c2NC(=O)c2ccc(OC(C)C)cc2)CS(=O)(=O)C3)c(C)c1	none
COCCCNC(=O)CN(c1cc(C(F)(F)F)ccc1Cl)S(=O)(=O)c1ccccc1	none
